In the antibiotic and cytotoxicity screens of Wong et al. (2023) one finds cytotoxicity call data, which are given here for 32 compounds.

The campaign covered roughly 39,000 compounds. About 3,300 (8.5%) were called active. Many of the other results were omitted from the sample, so actives are more common in it than they were.

This test concerns HepG2. Nature of the test: cytotoxicity call (relative viability < 0.9). The settings on record: 10 µM.
As to `O=C(C[C@H]1C=C[C@@H](NC(=O)c2ccc3c(c2)OCO3)[C@@H](CO)O1)NCc1ccc(Oc2ccccc2)cc1`, the cytotoxicity call is “inactive”.
In the case of `CN1C(=O)c2cc(NC(=O)c3ccc(F)c(F)c3)ccc2OC[C@@H]2O[C@@H](CC(=O)N3CCOCC3)CC[C@H]21` it was “inactive”; in that of `Cc1noc(C)c1NC(=O)Nc1ccc2c(c1)C(=O)N([C@H](C)CO)C[C@H](C)[C@H](CN(C)C(=O)c1ccccc1)OCCCC[C@@H](C)O2`, “inactive”.
Regarding `O=[N+]([O-])c1ccc(NCCNCCO)cc1`, the cytotoxicity call was “inactive”.
`COc1ccc2c3c([nH]c2c1)[C@H](CO)N(Cc1ccc(cc1)Cl)C[C@]13CN(CCc2ccccc2)C1`: the cytotoxicity call was “active”.
In the case of `C[C@@H]1CN([C@H](C)CO)C(=O)c2cc(NC(=O)c3ccccc3)ccc2O[C@@H](C)CCCCO[C@H]1CN(C)Cc1ccc2c(c1)OCO2` it was “active”.
In the case of `C[C@@H]1CN([C@H](C)CO)C(=O)c2cc(NC(=O)Nc3ccc(C(F)(F)F)cc3)ccc2O[C@@H](C)CCCCO[C@H]1CN(C)S(=O)(=O)c1ccc(Cl)cc1` it was “inactive”; in that of `Cc1cc(C(=O)Nc2cccc3c2O[C@H](CN(C)Cc2ccccc2)[C@@H](C)CN([C@@H](C)CO)C3=O)n(C)n1`, “inactive”.
For the compound `C[C@H](CO)N1C[C@H](C)[C@H](CN(C)C(=O)Nc2ccccc2)Oc2ccc(NC(=O)CCN3CCOCC3)cc2CC1=O`, the cytotoxicity call is “inactive”.
In the case of `Cc1n[nH]c(C)c1N` it was “inactive”; in that of `C[C@H]1CN([C@@H](C)CO)C(=O)c2cccc(NC(=O)Nc3ccc(C(F)(F)F)cc3)c2O[C@H]1CN(C)Cc1ccc(C(=O)Nc2ccccc2N)cc1`, “inactive”.
In the case of `C[C@@H]1CN([C@@H](C)CO)C(=O)Cc2cc(NC(=O)CCCN(C)C)ccc2O[C@H]1CN(C)Cc1ccc(Oc2ccccc2)cc1` it was “inactive”; in that of `C[C@H]1CN([C@@H](C)CO)C(=O)c2cccc(NC(=O)c3ccc(-c4nccs4)cc3)c2O[C@H]1CN(C)S(=O)(=O)c1ccc(Cl)cc1`, “inactive”; in that of `O=C1O[C@H](c2ccccc2)[C@H](c2ccccc2)N2[C@H]1[C@@H](C(=O)O)[C@]1(C(=O)Nc3ccc(C#CC4=CCCCC4)cc31)[C@H]2c1ccc(O)cc1`, “inactive”.
Consider `C[C@H](CO)N1C[C@H](C)[C@@H](CN(C)Cc2ccccc2)OCCCC[C@H](C)Oc2ccc(NC(=O)Nc3ccc(F)cc3)cc2C1=O`, for which the cytotoxicity call was “active”.
In the case of `CN(C)CCCNC(=O)C[C@@H]1CC[C@H]2[C@@H](COc3ccc(NC(=O)c4cccc(F)c4)cc3C(=O)N2C)O1` it was “inactive”; in that of `C[C@@H]1CCCCO[C@H](CN(C)Cc2ccc3c(c2)OCO3)[C@H](C)CN([C@H](C)CO)C(=O)c2cc(NC(=O)Nc3cccc4ccccc34)ccc2O1`, “inactive”.
With `C[C@@H]1CCCCO[C@@H](CN(C)Cc2ccc(C(F)(F)F)cc2)[C@@H](C)CN([C@@H](C)CO)C(=O)c2cc(NC(=O)Cc3ccccc3)ccc2O1`, the cytotoxicity call was “active”.
With `C[C@H]1CN([C@@H](C)CO)C(=O)c2cc(NC(=O)Nc3ccc(C(F)(F)F)cc3)ccc2O[C@@H]1CN(C)S(=O)(=O)c1ccc(Cl)cc1`, the cytotoxicity call was “active”.
Consider `C[C@H]1CN([C@@H](C)CO)C(=O)Cc2cc(NS(=O)(=O)c3ccc(Cl)cc3)ccc2O[C@@H]1CN(C)Cc1ccc(Oc2ccccc2)cc1`, for which the cytotoxicity call was “active”.
In the case of `C[C@@H]1CN([C@H](C)CO)C(=O)c2cc(C#Cc3ccncc3)cnc2O[C@@H]1CN(C)S(=O)(=O)c1ccccc1F` it was “inactive”.
In the case of `C[C@H](CO)N1C[C@H](C)[C@@H](CN(C)C(=O)Nc2ccccc2)Oc2ccc(NC(=O)C3CC3)cc2CC1=O` it was “inactive”; in that of `COc1ccc(S(=O)(=O)Nc2ccc3c(c2)CC(=O)N([C@H](C)CO)C[C@H](C)[C@@H](CN(C)Cc2ccc(-c4ccccc4)cc2)O3)cc1`, “inactive”.
`C[C@@H]1CN([C@@H](C)CO)C(=O)c2cc(NC(=O)Nc3cccc4ccccc34)ccc2O[C@@H](C)CCCCO[C@@H]1CN(C)Cc1ccc2c(c1)OCO2`: the cytotoxicity call was “inactive”.
On to `COc1ccc(S(=O)(=O)N(C)C[C@H]2OCCCC[C@H](C)Oc3ccc(NC(=O)c4ccccc4)cc3C(=O)N([C@H](C)CO)C[C@H]2C)cc1`, for which the cytotoxicity call is “inactive”.
For the compound `CN1CCN(C(=O)C[C@@H]2CC[C@H]3[C@@H](COC[C@H](O)CN3Cc3ccc(Oc4ccccc4)cc3)O2)CC1`, the cytotoxicity call is “inactive”.
Consider `CCC(=O)Nc1ccc2c(c1)C(=O)N(C)C[C@@H](OC)[C@@H](C)CN(C(=O)CN1CCOCC1)[C@@H](C)CO2`, for which the cytotoxicity call is “inactive”.
In the case of `COCCOC(=O)N1C(=O)[C@@]2(c3cc(C#CC4(O)CCCCCC4)ccc31)[C@H](c1ccc(OCCO)cc1)N1[C@H](c3ccccc3)[C@H](c3ccccc3)OC(=O)[C@H]1[C@@H]2C(=O)N1CCN(c2ncccn2)CC1` it was “inactive”; in that of `Cc1noc(C)c1NC(=O)N[C@H]1C=C[C@@H](CC(=O)NCCCN(C)C)O[C@H]1CO`, “inactive”.
Consider `C[C@H]1CN([C@@H](C)CO)C(=O)c2cc(Br)cnc2O[C@H]1CN(C)S(=O)(=O)c1ccccc1`, for which the cytotoxicity call was “inactive”.
In the case of `Cc1ccc(S(=O)(=O)Nc2ccc3c(c2)CC(=O)N([C@@H](C)CO)C[C@H](C)[C@H](CN(C)S(C)(=O)=O)O3)cc1` it was “inactive”; in that of `CC(C)NC(=O)N(C)C[C@H]1Oc2ccc(NC(=O)CCCN(C)C)cc2CC(=O)N([C@@H](C)CO)C[C@@H]1C`, “inactive”.
